PPC-1+TRAIL kill = compounds killing PPC-1 cancer cells with TRAIL present (potentiator screen, no TRAIL-free arm); 220,000 tested, 0.41% active; PPC-1 cells + TRAIL, ATPLite viability luminescence; AID 1443; cell killing (% activity), % at 4 µM or 5 µM;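 active means cell killing above 50% in the first pass at 4 µM, then a duplicate retest at 5 µM averaging 50% or more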;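 further: plate controls were cells with TRAIL plus DMSO for no effect and medium-only wells lacking cells for full effect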
SENP8 block-1 = blocks the human protease SENP8; Q96LD8; purified SENP8, Z-RLRGG-aminoluciferin cleavage, luminescence; inhibition, % at 10 µM; 330,000 tested, 1.2% active; in the data active means inhibition above about 50%
SENP7 block = inhibitors of human SENP7 protease | recombinant SENP7, Z-RLRGG-aminoluciferin luminescence, 40 min | Q9BQF6 | AID 434973 | 330,000 tested, 1.5% active | inhibition, % at 5 µM;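 active means inhibition above about 50% at the single test dose, limit read from the data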;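 further: plate controls were DMSO with enzyme for no effect and no enzyme buffer wells for full effect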
SENP6 inh = inhibitors of human SENP6 protease; Recombinant SENP6 catalytic domain, aminoluciferin luminescence; inhibition, % at 10 µM; 330,000 tested, 1.8% active;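 active means inhibition above about 50% at the single tested dose, limit read from the data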;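 further: plate controls were DMSO wells with enzyme for no effect and DMSO wells lacking enzyme for full effect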
Target sequence (Q9GZR1 628-1112 limits assumed): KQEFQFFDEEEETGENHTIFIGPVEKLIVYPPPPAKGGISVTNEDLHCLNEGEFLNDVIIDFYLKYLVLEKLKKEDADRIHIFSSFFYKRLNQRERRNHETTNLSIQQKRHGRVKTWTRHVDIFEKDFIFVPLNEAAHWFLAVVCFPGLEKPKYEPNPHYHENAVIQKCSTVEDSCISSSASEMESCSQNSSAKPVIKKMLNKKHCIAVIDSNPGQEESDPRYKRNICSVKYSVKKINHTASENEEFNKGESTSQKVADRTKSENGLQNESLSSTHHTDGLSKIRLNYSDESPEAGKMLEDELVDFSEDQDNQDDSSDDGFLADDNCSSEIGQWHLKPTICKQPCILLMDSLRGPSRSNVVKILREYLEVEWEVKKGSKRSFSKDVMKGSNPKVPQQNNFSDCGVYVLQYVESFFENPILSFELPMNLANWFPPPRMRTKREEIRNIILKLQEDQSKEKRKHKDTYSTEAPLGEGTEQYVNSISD
SENP8 block-2 = blocks human SENP8 cleavage of Nedd8 substrate | 360,000 tested, 0.64% active | recombinant SENP8, Nedd8 substrate fluorescence | inhibition, % at 20 µM | Q96LD8; in the data active means inhibition mostly above about 40%, no sharp cut-off; inactive means mostly below about 27%
TRAIL sens C8 = caspase-8 TRAIL sensitization | NB7+C8 cells + TRAIL, ATPlite viability luminescence | inhibition (viability loss, TRAIL sensitization), % at 10 µM | 360,000 tested, 1% active | AID 624354;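 active means compounds causing at least 50% loss of cell viability in the single-dose screen, relative to plate controls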
SENP8 conf = confirmation of human SENP8 protease inhibitors | shares compounds with SENP7 block | Recombinant SENP8, Z-RLRGG-aminoluciferin luminescence, 60 min | inhibition, % at 12.5 µM | 6,200 tested, 40% active | AID 488912;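 active means mean inhibition across replicates above about 50%, limit read from the data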
SENP6 confirm = confirmation of human SENP6 protease inhibitors. shares compounds with SENP7 block. 6,200 tested, 58% active. AID 488915. inhibition, % at 12.5 µM. recombinant SENP6, Z-RLRGG-aminoluciferin luminescence
SENP7 conf = confirmation of human SENP7 protease inhibitors | shares compounds with SENP7 block | recombinant SENP7, Z-RLRGG-aminoluciferin luminescence, 40 min | inhibition, % at 12.5 µM | 6,200 tested, 69% active | AID 488917
Casp3 SENP sel = selectivity test for SENP inhibitors: human caspase-3 inhibition; shares compounds with SENP7 block; purified caspase-3, Z-DEVD-aminoluciferin luminescence, 60 min; inhibition, % at 12.5 µM; 6,200 tested, 60% active; AID 488918;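 active means mean inhibition above about 50%, limit read from the data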;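 further: plate controls were enzyme with DMSO for no effect and wells without caspase-3 for full effect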
Luc interf = luminescence interference (SENP counter-screen). shares compounds with SENP7 block. Pre-incubated SENP8/Z-RLRGG-aminoluciferin, luciferase luminescence interference. inhibition, % at 12.5 µM. 6,200 tested, 39% active;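 active means mean inhibition above about 50% when retested at one dose, limit read from the data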;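 further: plate controls were DMSO wells with completed reaction for no effect and substrate without enzyme for full effect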
* = called active by the depositor; . = no result shown. Only some compounds are listed: those with a hit (about 3% of all), similar ones and a draw of the others.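 How the source made its calls, unless noted: active means mean inhibition above about 50% in the one-dose retest (limit read from the data); inactive means the rest.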

SMILES	PPC-1+TRAIL kill	SENP8 block-1	SENP7 block	SENP6 inh	SENP8 block-2	TRAIL sens C8	SENP8 conf	SENP6 confirm	SENP7 conf	Casp3 SENP sel	Luc interf
CCC(CC)C(C(=O)NCc1ccccc1)N1CCN(C(=O)C2CCCO2)CC1 (stereo not given)	.	.	.	.	16	5	.	.	.	.	.
O=C(OCc1nnc(-c2ccccc2)o1)c1ccc([N+](=O)[O-])s1	.	71*	31	68*	31	2	72*	83*	40	10	-2
O=C(Nc1ccc2c(c1)OCO2)c1cccc(F)c1	21	46	76*	79*	13	9	54*	54*	87*	82*	70*
Cc1cccc(/C=C/C(=O)c2ccc(N3CCOCC3)cc2)c1	-7	84*	92*	89*	.	.	30	34	35	55*	80*
CCn1nccc1C(=O)Nc1ccc(C(=O)OC(C)C)cc1	.	67*	76*	77*	7	18	8	68*	88*	67*	59*
CCOC(=O)c1cccc(NC(=O)Cn2nc(C)n3cccc3c2=O)c1	.	-2	6	9	-5	-30	.	.	.	.	.
CCN(CC)S(=O)(=O)c1ccc(N=Nc2c(C)[nH]n(C(N)=S)c2=O)cc1	14	17	18	54*	36	15	41	37	72*	56*	18
O=C(NC1CCCCC1c1ccccc1)c1ccccc1 (stereo not given)	.	.	.	.	13	-7	.	.	.	.	.
COC(=O)c1sccc1NC(=O)c1cccc(OC)c1	-2	-9	-11	-4	17	-7	.	.	.	.	.
C/C(=N\NC(=O)COc1ccccc1)c1ccc(O)cc1	0	-7	-9	-13	0	-5	.	.	.	.	.
CCNC(=S)NNC(=S)NCc1ccccc1	36	-3	5	-7	5	-5	.	.	.	.	.
COc1cc(CN(C)Cc2cc(=O)oc3cc(C)c(Cl)cc23)ccc1OC(F)F	.	1	6	7	3	8	.	.	.	.	.
COc1cccc(OCc2nc3c4cnn(-c5ccccc5)c4ncn3n2)c1	8	6	73*	-22	-96	-21	-8	1	12	21	4
Cc1ccc2[nH]c3c(c2c1)CN(C(=O)CN1CCCc2ccccc21)CC3	19	36	34	95*	-14	-9	-9	-6	-7	2	1
CC(=O)c1cccc(NC(=O)c2cnn3ccccc23)c1	28	44	41	57*	16	-4	40	39	78*	78*	56*
Cc1ccc(NC(=O)COc2ccccc2[N+](=O)[O-])nc1	32	50	70*	72*	4	60*	15	42	81*	79*	7
c1ccc(-c2nc3c(ccc4ccccc43)[nH]2)nc1	20	67*	76*	73*	-374	29	83*	79*	95*	76*	82*
CCCCN(Cc1ccco1)C(=O)C1CCCN(c2ncnc3c2nc2n3CCCCC2)C1 (stereo not given)	.	-4	-5	-2	5	5	.	.	.	.	.
CC1CCN(C(=O)CCC(=O)Nc2nnc(C3CCCCC3)s2)CC1	.	-14	-9	-5	10	-20	.	.	.	.	.
Cn1cccc1C(=O)NCc1ccc(Cl)cc1	.	-4	2	-7	6	8	.	.	.	.	.
O=c1c(O)c(-c2cccs2)oc2ccccc12	12	-12	-11	-4	-258	-1	.	.	.	.	.
O=c1c2ccccc2nnn1CSc1ccc2c(c1)OCCO2	6	49	63*	16	26	15	72*	70*	87*	72*	71*
COc1ccc(C(=O)Nc2cc(OC)cc(OC)c2)cc1	30	81*	89*	87*	15	30	86*	83*	96*	88*	83*
O=C(/C=C/Nc1cccc([N+](=O)[O-])c1)c1cccs1	6	35	62*	70*	12	2	4	53*	88*	58*	57*
COc1ccc2c(c1)Cc1sc(NC(=O)c3cccs3)nc1-2	14	96*	94*	92*	15	0	67*	75*	99*	77*	29
SMILES	PPC-1+TRAIL kill	SENP8 block-1	SENP7 block	SENP6 inh	SENP8 block-2	TRAIL sens C8	SENP8 conf	SENP6 confirm	SENP7 conf	Casp3 SENP sel	Luc interf
COC(=O)[C@@]1(Cc2ccccc2)[C@H]2C(=O)N(C)C(=O)[C@H]2[C@H]2CN=C(SCc3ccccc3)N21	.	.	-2	.	18	-4	.	.	.	.	.
Cc1ccc(SCC(=O)NCCN2C(=O)CSC2=O)cc1C	18	4	2	-10	12	-2	.	.	.	.	.
CC(C)(CNC(=O)c1cccs1)CNC(=O)c1cccs1	-2	-13	84*	-3	-5	-6	11	10	7	3	5
COC(=O)c1nn(-c2ccc3c(c2)CCN3C(C)=O)cc1O	76*	75*	85*	91*	-293	81*	-5	82*	97*	96*	84*
Cc1ccc(NC(=O)c2cnccn2)cc1	4	10	21	14	12	9	.	.	.	.	.
COc1ccc(C2=C(N)c3ccccc3C2=O)cc1	39	37	-26	54*	23	47	52*	49	83*	73*	8
CC(C)=CCN1CCN(Cc2cccn2-c2ncccn2)CC1CCO (stereo not given)	32	-8	-10	-4	21	2	.	.	.	.	.
COc1ccc(Cl)cc1Nc1nnc(-c2ccncc2)s1	.	51*	95*	76*	-292	10	-14	9	-4	1	-6
Cc1ccc(C(=O)Nc2ccc3nc(C)sc3c2)o1	.	.	.	.	10	16	.	.	.	.	.
Cc1cccc(NC(=O)CC2Nc3cccc4cccc(c34)NC2=O)c1 (stereo not given)	-18	76*	67*	83*	-40	1	12	9	-1	1	1
O=C(Nc1ccc2c(c1)OCO2)c1cncc(Br)c1	23	-20	-3	16	15	-5	.	.	.	.	.

High-throughput results from PubChem BioAssay.
